Gal4-VP16 FLuc: inhibits Gal4-VP16 luciferase reporter, ROR gamma counter-screen. Drosophila S2 Gal4-VP16 UAS-luciferase, luminescence, 20 h. Potency, µM (highest dose often 53.6 µM), without a hit: at the highest dose activity, negative = inhibition, actives largely listed as inhibitors. 310,000 tested, 3.5% active;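 note: Gal4-VP16 expression switched on by copper sulfate through the metallothionein promoter; % is set by controls: 0 for no effect and ±100 for the full control effect; nearly all actives have a fitted effect of over 50% in size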
SW480 rereplic: induces DNA re-replication in SW480 colon adenocarcinoma cells | SW480 DNA re-replication, Hoechst DNA content imaging, 48 h | Potency, µM (doses to about 46.1 µM), inactives show at the top dose re-replication activation, actives largely listed as activators | 340,000 tested, 1.8% active; note: % of control where 0% means no effect; nearly all actives have a fitted effect of over 55% in size
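DNA re-replication was detected as more nuclei of elevated Hoechst intensity after 48 hr exposure to compound (23 nL pinned per well of 250 cells).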
KB-3-1 tox: kills parental KB-3-1 adenocarcinoma cells | AID 1347075 | Potency, µM (top dose mostly 46.1 µM), usual class: cytotoxic | KB-3-1 viability, CellTiter-Glo ATP luminescence, 72 h | 400,000 tested, 1.4% active; note: % is set by controls: 0 for no effect and ±100 for the full control effect; nearly all actives have a fitted effect of over 60% in size
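Cells are dispensed, compounds pinned in, plates held at 37 °C for 72 h, then CellTiter-Glo is added and luminescence read after 10 minutes. Cell line: parental KB-3-1 in phenol-red-free DMEM, 10% FBS.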
KB-V1 cytotox: kills drug-selected multidrug resistant KB-V1 cells; KB-V1 MDR cells viability, CellTiter-Glo, 72 h; Potency, µM (series often up to 46.1 µM), hits mostly cytotoxic; 400,000 tested, 3.4% active; AID 1347076; note: % is set by controls: 0 for no effect and ±100 for the full control effect; nearly all actives have a fitted effect of over 60% in size
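Luminescent ATP read-out (CellTiter-Glo, 10 min) measures survival of drug-selected KB-V1 MDR cells after 72 h, 37 degrees C compound exposure. Medium: phenol-red-free DMEM, 10% FBS. Values from fitted concentration-response curves.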
MCF10A rereplic: induces DNA re-replication in MCF 10a normal breast cells; MCF 10A DNA re-replication, Hoechst nuclear intensity, 48 h; AID 624296; Potency, µM (highest dose often 46.1 µM), inactives show at the top dose activity, positive = re-replication, most hits filed as activators; 350,000 tested, 2.9% active; note: % of control where 0% means no effect; nearly all actives have a fitted effect of over 50% in size
RORgamma inh: ROR gamma (mouse) transcription inhibition | Drosophila S2 Gal4-RORgamma UAS-luciferase reporter, 20 h | Potency, µM (top dose mostly 53.6 µM), for the others: at the highest dose activity change, negative = inhibition, hits mostly inhibitors | 310,000 tested, 5.4% active | AID 2551; note: % is set by controls: 0 for no effect and ±100 for the full control effect; nearly all actives have a fitted effect of over 60% in size
Target sequence (P51450 whole entry, looked up, the tested form may be a part): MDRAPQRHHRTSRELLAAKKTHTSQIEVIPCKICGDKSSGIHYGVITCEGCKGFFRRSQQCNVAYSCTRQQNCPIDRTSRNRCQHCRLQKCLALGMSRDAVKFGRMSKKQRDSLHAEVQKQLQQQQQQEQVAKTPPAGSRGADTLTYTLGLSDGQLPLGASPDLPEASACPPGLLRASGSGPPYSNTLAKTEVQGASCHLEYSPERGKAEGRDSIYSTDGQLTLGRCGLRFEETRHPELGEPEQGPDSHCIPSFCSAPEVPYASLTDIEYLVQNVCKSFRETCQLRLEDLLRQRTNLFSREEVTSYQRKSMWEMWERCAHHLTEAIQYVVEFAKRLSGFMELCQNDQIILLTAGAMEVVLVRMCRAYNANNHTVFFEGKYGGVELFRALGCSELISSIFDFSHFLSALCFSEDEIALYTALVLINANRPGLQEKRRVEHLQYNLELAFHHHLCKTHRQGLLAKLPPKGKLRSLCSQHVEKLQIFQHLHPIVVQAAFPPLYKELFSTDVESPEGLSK
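Stable Schneider cell line, Gal4 DNA-binding domain fused to ROR gamma, UAS-luciferase. Cmpd 1 hr RT → CuSO4 700 uM final → 20 hr RT → luciferase reagent 10 min → luminescence.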
Starred values were filed as active, the others as inactive; i = inactive; ? = inconclusive; / = no result shown; [ ] = another dose, or the depositor's remark. The list is not random: actives were taken first. Their share in the collection is about 10%. Calls come from the whole dose curve; as a rule, active = well fitted curve in the direction sought with a large enough effect; inconclusive = small, poorly fitted or top-dose-only effect, or another doubt; inactive = no such curve, though single readings can be large; an effect the other way counts as inactive or inconclusive. Potency is the fitted concentration of half-maximal effect.

SMILES | Gal4-VP16 FLuc | SW480 rereplic | KB-3-1 tox | KB-V1 cytotox | MCF10A rereplic | RORgamma inh
Cc1cc(=O)oc2cc(OCCc3ccccc3)ccc12 | -1.7% | -2.2% | 20.6µM* | i | 10.3% | 10.5%
CN(c1ccccc1)C(CNS(=O)(=O)c1ccccc1)c1ccccc1 (centres undefined) | / | / | i | i | / | /
COc1ccc(/C=N/NC(=O)C2C3CCCCC32)cc1OC (centres undefined) | 11.9% | -0.9% | i | i | -0.4% | 0.5%
C#CCOCCOCCOCCNc1nc(N2CCN(C(=O)CCCCCCCCCCNC(=O)[C@@H]([C@H](C)O)n3cc(C)nn3)CC2)nc(N2CCN(C(=O)CCCCCCCCCCNC(=O)[C@@H]([C@H](C)O)n3cc(C)nn3)CC2)n1 | / | 2.2% | ? | i | 13µM* | /
Cc1ccc(OCC(=O)N/N=C\c2c(C)[nH]n(-c3ccccc3)c2=O)c([N+](=O)[O-])c1 | 0.562µM* | -2.1% | ? | ? | 6.9% | 0.501µM*
O=C(C1CCC(C(=O)N2CCc3ccccc32)CC1)N1CCc2ccccc21 (centres undefined) | -8.0% | -6.1% | i | i | 0.8% | -7.4%
COc1ccc(NS(=O)(=O)c2cc(NC(=O)Cc3cccs3)ccc2C)cc1 | -18.0% | ? | i | i | 16.4µM* | 2.8%
Cc1c(O)c2c(c(C(=O)/C=C/c3ccccc3)c1O)OC(C)(C)C=C2 | / | / | i | i | / | /
CCN(CC)S(=O)(=O)c1ccc(NC(=S)NC(=O)CC(C)C)cc1 | ? | 2.6% | i | i | ? | ?
Cc1ccc(Cl)cc1N1CCN(C(=O)CCCn2c(=O)[nH]c3ccc(Br)cc3c2=O)CC1 | / | / | i | ? | / | /
CCOC(=O)c1sc(NC(=S)NC(=O)c2ccccc2)c(C(=O)OCC)c1C | ? | / | ? | i | ? | 2.24µM*
CCCCNc1c(-c2ccc(OC)c(SC(C)CC)c2)nc2cc(C)ccn12 (centres undefined) | / | ? | ? | i | 20.6µM* | /
Cc1cc(N(C)C)cc(C)c1C=O | / | / | i | i | / | /
COc1cc(CNS(=O)(=O)c2ccc3c(c2)CC(C)N3C(=O)C2CCC2)cc(OC)c1OC (centres undefined) | 6.31µM* | -3.5% | i | i | -4.4% | -41.8%
Cc1ccc([C@@H]2CC(=O)[C@@H]3CN(S(=O)(=O)c4ccccc4C)[C@H](c4ccc(Cl)cc4)C[C@@H]3N2S(=O)(=O)c2ccc(C)cc2)cc1 | / | / | 3.66µM* | ? | / | /
NC(=O)C1O[C@@H](O)[C@H](O)[C@@H](O)[C@H]1O (some centres undefined) | -3.1% | / | / | / | / | -5.8%
O=C(O)Cn1nc(-c2ccc(Cl)cc2)ccc1=O | 0.5% | 3.2% | i | i | -1.2% | 20.7%
CCN(CC)c1ccc2cc(C(=O)c3cccs3)c(=O)oc2c1 | / | / | i | ? | / | /
N#C/C(=C(\O)c1cc(Cl)sc1Cl)c1nc2ccccc2[nH]1 | ? | ? | i | i | 20.6µM* | 2.51µM*
CC1C/C(=C/c2ccncc2)C(=O)/C(=C/c2ccncc2)C1 (centres undefined) | 2.82µM* | ? | ? | i | 0.461µM* | 7.08µM*
CC(C)COC(=O)N(C)C[C@@H]1OCc2cnnn2CCCC(=O)N([C@@H](C)CO)C[C@H]1C | / | / | i | ? | / | /
Cc1ccc(OC2C(O)COC2/C=C/C#Cc2ccc(C(C)(C)C)cc2)cc1 (centres undefined) | 7.1%[10 µM] | / | / | / | / | 4.8%[10 µM]
C/C(=N\NC(=O)c1ccccc1)c1nc2ccccc2n1C | 3.16µM* | 13µM* | i | ? | 7.4% | 1.58µM*
COc1ccc(CCC(=O)Nc2cc([N+](=O)[O-])ccc2OC)cc1 | 6.8% | -15.3% | i | 20.6µM* | -51.1% | 23.7%
CCC1=C2CC[C@H]3C(=O)N(CC(=O)OC)C(=O)[C@H]3[C@H]2[C@@]2(Cc3ccccc3)C(=NCCOC)OC(=O)N2C1=O | 1.6% | / | / | / | / | 6.8%
SMILES | Gal4-VP16 FLuc | SW480 rereplic | KB-3-1 tox | KB-V1 cytotox | MCF10A rereplic | RORgamma inh
S=c1nccc(-c2ccc(Cl)cc2)[nH]1 | 5.01µM* | -6.2% | i | i | -0.2% | 2.82µM*
CC(C)(C)c1ccc(C(=O)NC(=S)NCC2CCCO2)cc1 (centres undefined) | 5.62µM* | -6.4% | i | i | 0.8% | 2.24µM*
O=C(Nc1ccc(Cl)cc1C(=O)Nc1ccccn1)c1ccco1 | ? | -11.6% | i | ? | -2.7% | 12.6µM*
O=C1C2CCCN2C(=O)N1CCCCN1CCN(c2cccc(Cl)c2)CC1 (centres undefined) | -1.8% | -703.2% | i | 8.2µM* | ? | -1.2%
C=CCC1(C)OC=Cc2nc3cc(Cl)c(Cl)cc3nc21 (centres undefined) | -6.1%[10 µM] | / | / | / | / | 26.2%[10 µM]
COc1ccc(S(=O)(=O)NCc2ccccn2)cc1NC(=O)c1ccccc1 | 5.9% | 9.2µM* | 13µM* | ? | 20.6µM* | -23.8%
COc1ccc(N2C(=O)c3cccc4cccc(c34)C2=O)cc1 | -3.2% | 13µM* | i | i | 2.5% | -1.8%
O=C(Cc1ccc(F)cc1)NCC1CCCO1 (centres undefined) | -21.2% | -20.3% | i | i | 3.1% | 11.2µM*
Cc1ccc(C)c(NC(=O)CN2C(=O)c3cccnc3Oc3ccc(C)cc32)c1 | / | / | i | i | / | /
C=CCc1cccc(/C=N/NC(=O)CNc2ccccc2)c1O | ? | 13µM* | i | i | 13.3% | 1.58µM*
CCn1c(=O)n(CC)c2cc(S(=O)(=O)N3CCc4ccccc43)ccc21 | ? | -4.9% | ? | 2.31µM* | 2.3% | ?
CN(C)S(=O)(=O)c1ccc(C(=O)Nc2nnc(-c3ccco3)o2)cc1 | 3.16µM* | ? | ? | ? | ? | 1µM*
Cc1ccccc1CCNC(=O)c1ccc2c(c1)nc1n2CCCCC1 | / | / | i | i | / | /
CC1CCc2nc(/C(C#N)=C/c3ccncc3)sc2C1 (centres undefined) | -13.6% | 7.31µM* | i | ? | ? | 13.6%
COc1ccc(OC)c(CN2CCC(CNC(=O)Nc3cccc(Cl)c3)CC2)c1 | -16.1% | 3.9% | ? | ? | 1.8% | -0.5%
S=C(NCc1ccco1)Nc1ccccc1 | ? | -0.6% | i | ? | -1.8% | 8.91µM*
